Each structure is given as a SMILES string. Active and inactive are the calls of the source. Unless noted, how the calls were made is not given here.

In PubChem BioAssay one finds z-score and composite z-score data, which are given here for 13 molecules.

A short description of assay [1]: resazurin metabolic signal in HepG2 cells – cell-based, resazurin fluorescence, 24 h, PK04 Diversity Set, profiling panel (AID 1172). Further: test concentration not given here. To be noted: HepG2 viability, higher = more signal. (In general: Resazurin is reduced to fluorescent resorufin, in cell work by metabolically active cells.)
Assay [2] in a line: budding yeast growth changes without added modifier – OD600, strain BY4716, 24 h, basal condition, primary screen (AID 1173). The settings on record: S. cerevisiae BY4716 growth, OD600, 24 h; higher = more signal, called active from +8 up or from −8 down.
A short description of assay [3]: viability profiling in MM1S myeloma cells – cell-based, resazurin fluorescence, basal, 24 h, PK04 Diversity Set, profiling panel (AID 1174).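 Further: MM1S multiple myeloma cell line; test concentration not given here.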 The settings on record: higher = more signal, called active from +8 up or from −8 down.
Assay [4] has as its target Dihydroorotate dehydrogenase (quinone), mitochondrial (Plasmodium falciparum (isolate 3D7)) (UniProt Q08210). The assay can be described thus: inhibition of P. falciparum DHODH – biochemical, C-terminal His tag, absorbance 600 nm, primary screen (AID 1175).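 Further: recombinant parasite enzyme with a five histidine tag at its C terminus; test concentration not given here.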 To be noted: PfDHODH enzyme, DCIP absorbance 600 nm; higher = more signal, called active from +8 up or from −8 down.

Assay [5] can be described thus: inhibition of PAO1 biofilm formation – strain PAO1, LB-PBS medium, absorbance 600 nm, primary screen (AID 1176). Further: test concentration not given here. To be noted: P. aeruginosa PAO1 growth/biofilm, A600, 12 h; higher = more signal.
A short description of assay [6]: growth modulation of vineyard yeast isolate – strain RM11-1a, OD600, basal, 24 h, primary screen (AID 1177).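 Further: cultures grown under basal conditions with no added stressor; test concentration not given here.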 To be noted: S. cerevisiae RM11-1a growth, OD600, 24 h; higher = more signal, called active from +8 up or from −8 down.
The nature of assay [7]: growth of efflux-deficient E. coli DRC39 – strain DRC39, OD650, 24 h, E. coli filamentation inducers, primary screen (AID 1178).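 Further: growth measured as culture turbidity by optical density at 650 nm; test concentration not given here.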 To be noted: E. coli DRC39 acrAB, higher = more signal, called active from +8 up or from −8 down.
Assay [8] can be described thus: growth of efflux-deficient E. coli DRC39 – strain DRC39, OD650, 48 h, E. coli filamentation inducers, primary screen (AID 1179).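 Further: screen aims at cell division blockers that make cells filament.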 To be noted: E. coli DRC39 delta-acrAB growth, higher = more signal, called active from +8 up or from −8 down.
The nature of assay [9]: viability profiling in RPMI8226 myeloma cells – cell-based, resazurin fluorescence, basal, 24 h, PK04 Diversity Set, profiling panel (AID 1180).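 Further: RPMI8826 multiple myeloma cell line at 5000 cells per well; test concentration not given here.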 The settings on record: higher = more signal.
The target of assay [10] is E3 ubiquitin-protein ligase XIAP (Homo sapiens) (UniProt P98170). Description: small molecules binding XIAP protein – biophysical, small-molecule microarray, fluorescence 635 nm, primary screen (AID 1181).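 Further: score merges 667 nm emission and signal to noise over triplicate slides.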 To be noted: higher = more signal.
Chain of E3 ubiquitin-protein ligase XIAP (Homo sapiens) (P98170 whole entry, looked up): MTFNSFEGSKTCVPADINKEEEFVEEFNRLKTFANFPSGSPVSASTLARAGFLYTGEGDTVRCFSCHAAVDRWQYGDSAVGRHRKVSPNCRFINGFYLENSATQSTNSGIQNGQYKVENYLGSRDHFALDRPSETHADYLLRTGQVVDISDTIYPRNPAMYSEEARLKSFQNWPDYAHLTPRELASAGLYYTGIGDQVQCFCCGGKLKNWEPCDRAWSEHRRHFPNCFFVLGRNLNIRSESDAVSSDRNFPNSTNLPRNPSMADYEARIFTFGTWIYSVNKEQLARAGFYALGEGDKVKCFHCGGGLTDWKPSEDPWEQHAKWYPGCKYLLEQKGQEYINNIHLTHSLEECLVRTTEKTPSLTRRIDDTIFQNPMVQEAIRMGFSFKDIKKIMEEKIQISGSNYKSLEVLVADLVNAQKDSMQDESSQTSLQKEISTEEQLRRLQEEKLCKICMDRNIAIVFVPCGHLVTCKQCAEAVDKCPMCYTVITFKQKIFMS

Chain of Dihydroorotate dehydrogenase (quinone), mitochondrial (Plasmodium falciparum (isolate 3D7)) (Q08210 whole entry, looked up): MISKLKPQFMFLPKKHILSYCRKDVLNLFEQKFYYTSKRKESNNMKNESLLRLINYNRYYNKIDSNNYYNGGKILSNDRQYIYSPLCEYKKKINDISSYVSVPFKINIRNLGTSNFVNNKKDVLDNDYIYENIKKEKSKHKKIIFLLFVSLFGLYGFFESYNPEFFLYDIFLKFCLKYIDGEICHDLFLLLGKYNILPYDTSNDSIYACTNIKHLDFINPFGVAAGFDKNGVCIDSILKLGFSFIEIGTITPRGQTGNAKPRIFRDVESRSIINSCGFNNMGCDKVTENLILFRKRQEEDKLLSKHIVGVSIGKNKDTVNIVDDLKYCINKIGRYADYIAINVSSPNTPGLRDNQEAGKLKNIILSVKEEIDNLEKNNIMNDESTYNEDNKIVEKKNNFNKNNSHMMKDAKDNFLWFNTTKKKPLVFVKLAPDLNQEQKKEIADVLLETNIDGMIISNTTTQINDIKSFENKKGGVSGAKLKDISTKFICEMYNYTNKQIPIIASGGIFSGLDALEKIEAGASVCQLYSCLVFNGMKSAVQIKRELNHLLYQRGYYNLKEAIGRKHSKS

As for `C[C@@H]1NC(=O)[C@@H](C)COC(=O)[C@H](C)NC(=O)[C@@H](C)COC1=O`, the z-score in [1] is 0.0907; in [2], -2.62 (inactive); in assay [3], -0.325 (inactive); in assay [5] it was 0.365 (inactive); in assay [6], -1.09 (inactive); in assay [7], -0.0144 (inactive). Moreover, the z-score was -1.87 (inactive) in assay [8] and 0.18 in assay [9]. Besides, the figures for the composite z-score in [4] and in assay [10] were -3.05 (inactive) and 0.0714, respectively.

With `CC(C)CCN1CCc2nc(COc3ccccc3)c3c(c2C1)CO[C@@H](C)C3`, the z-score in assay [1] was -0.226; in assay [2], -0.83 (inactive); in [3] it was 0.291 (inactive); in assay [5], 0.462 (inactive); in [6], 0.288 (inactive); in [7], 1.1 (inactive). The z-score in assay [8] was -0.341 (inactive); in assay [9], 0.327. For the same molecule, the values for the composite z-score in assay [4] and in assay [10] were 0.0368 (inactive) and -0.161, respectively.

`COc1ccc(O[C@H]2C=C[C@@H](c3ccccc3)O[C@@H]2CON=C(C)CCC(=O)OC[C@H]2O[C@H](c3ccccc3)C=C[C@@H]2Oc2ccc(OC)cc2)cc1`: the z-score in [1] is 0.319; in [2] it was 0.917 (inactive); in assay [3] it was 0.427 (inactive); in [5], -0.868 (inactive); in assay [6], 1.26 (inactive); in [7], 0.277 (inactive). For the same molecule, the z-score in assay [8] is 0.434 (inactive); in assay [9], 0.476. The composite z-score was -0.497 (inactive) in assay [4] and -0.195 in assay [10].

Take `CC(C)CON=C1C[C@@H](O)[C@@H](O)[C@@H]2[C@@H]3C(=O)N(C(C)(C)C)C(=O)[C@@H]3CC[C@H]12`: the z-score in assay [1] was -0.184; in [2] it was 0.528 (inactive); in assay [3], -0.426 (inactive); in assay [5] it was -0.613 (inactive); in assay [6], -0.131 (inactive); in assay [7], 0.366 (inactive). Besides, the z-score in assay [8] is 0.476 (inactive); in assay [9], -0.246. The figures for the composite z-score in assay [4] and in assay [10] were 0.15 (inactive) and -0.102, respectively.

In the case of `CC(C)=NOC[C@@H](C)[C@H](OCc1ccccc1)C(C)C`, the z-score was -0.593 in [1]; 0.201 (inactive) in assay [2]; -0.572 (inactive) in assay [3]; -0.115 (inactive) in [5]; 0.536 (inactive) in assay [6]; -0.161 (inactive) in [7]. For the same molecule, the results for the z-score in [8] and in assay [9] were -0.339 (inactive) and 0.887, respectively. In addition, the figures for the composite z-score in assay [4] and in assay [10] were 0.444 (inactive) and 0.0077, respectively.

On to `CCOC(=O)CCN1C(=O)[C@H]2[C@H]3[C@H](O)[C@H](O)CC(=NNC(=O)OCc4ccccc4)[C@@H]3CC[C@H]2C1=O`, for which the z-score in [1] is -0.921; in assay [2], 0.192 (inactive); in assay [3], -0.931 (inactive); in [5] it was -0.331 (inactive); in assay [6], 0.116 (inactive); in assay [7] it was 0.655 (inactive). In addition, the results for the z-score in assay [8] and in assay [9] were 0.84 (inactive) and -0.663, respectively. In addition, the figures for the composite z-score in assay [4] and in [10] were 0.203 (inactive) and 0.154, respectively.

Take `CCOC(=O)CCN1C(=O)[C@H]2[C@H]3[C@H](O)[C@H](O)CC(=NOCc4ccccc4)[C@H]3CC[C@H]2C1=O`: the z-score in [1] is -0.436; in [2], 0.556 (inactive); in assay [3], -1.34 (inactive); in assay [5], 0.365 (inactive); in [6], 0.632 (inactive); in assay [7], 0.955 (inactive). For the same molecule, the z-score in [8] was 1.08 (inactive); in assay [9], -0.775. The results for the composite z-score in assay [4] and in [10] were 0.461 (inactive) and 0.012, respectively.

As for `CCCNC(=O)OC[C@H]1O[C@H](c2ccccc2)C=C[C@@H]1Oc1ccc(OC)cc1`, the z-score is -0.889 in assay [1]; -1.88 (inactive) in [2]; -1.06 (inactive) in assay [3]; -0.115 (inactive) in assay [5]; -0.0966 (inactive) in [6]; 0.507 (inactive) in [7]. Moreover, the figures for the z-score in assay [8] and in assay [9] were 0.342 (inactive) and -0.35, respectively. The composite z-score in assay [4] is 0.152 (inactive); in assay [10] it was -0.0629.

As to `C[C@@H]1CC[C@H]2C(=O)O[C@@H](COc3ccc(C(C)(C)C)cc3)CN2[C@@H]1c1ccc(Br)cc1`, the z-score was 0.937 in assay [1]; -0.752 (inactive) in [2]; 0.23 (inactive) in assay [3]; -0.291 (inactive) in assay [5]; -0.176 (inactive) in assay [6]; 0.095 (inactive) in assay [7]. Also, the results for the z-score in assay [8] and in [9] were 0.408 (inactive) and 1.06, respectively. Besides, the composite z-score in [4] was -0.184 (inactive); in assay [10], 0.072.

For `COc1cccc([C@H]2Oc3ccc(OC)cc3C(=NO[C@@H]3O[C@H](COC(C)=O)[C@@H](OC(C)=O)[C@H](OC(C)=O)[C@H]3OC(C)=O)[C@@H]2O)c1`, the z-score in assay [1] was -0.34; in assay [2], 0.387 (inactive); in assay [3], -0.726 (inactive); in assay [5], 0.347 (inactive); in assay [6] it was -1.02 (inactive); in assay [7] it was 0.416 (inactive). The z-score in [8] was -0.716 (inactive); in assay [9], -0.158. The composite z-score was -0.582 (inactive) in [4] and 0.02 in assay [10].

With `CO[C@@H]1COC(=O)[C@@H](C)NC(=O)CC=C[C@@H](C)[C@H](NS(=O)(=O)c2ccc(C)cc2)COC(=O)[C@H](C)NC(=O)CC=C[C@H]1C`, the z-score is 0.63 in assay [1]; -0.673 (inactive) in assay [2]; 0.416 (inactive) in [3]; -0.212 (inactive) in assay [5]; -0.489 (inactive) in assay [6]; 1.39 (inactive) in assay [7]. The z-score in assay [8] is 0.428 (inactive); in assay [9] it was 1.08. Also, the composite z-score in [4] is 0.0059 (inactive); in [10], -0.202.

As for `CCO[C@H](c1cc(OC)cc([N+](=O)[O-])c1OC)[C@H](C)C=CCC(=O)OC`, the z-score in [1] is -0.0508; in assay [2], -2.19 (inactive); in assay [3] it was -1.43 (inactive); in [5] it was 0.18 (inactive); in [6], 0.343 (inactive); in [7], 0.884 (inactive). In addition, the z-score in assay [8] is 0.38 (inactive); in assay [9], -0.622. For the same molecule, the composite z-score is -0.278 (inactive) in assay [4] and 0.601 in assay [10].

Regarding `COC(=O)C1=C(C)N(Cc2ccccc2)[C@]23O[C@](C(=O)OC)(C(=O)N2[C@@H]1c1ccccc1)C(C(=O)OC)=C3C(=O)OC`, the z-score in assay [1] is -0.0934; in [2] it was -1.32 (inactive); in assay [3] it was 1.08 (inactive); in [5], -0.965 (inactive); in [6] it was -0.511 (inactive); in assay [7] it was -0.907 (inactive). Besides, the z-score is -1.26 (inactive) in assay [8] and 0.345 in [9]. The composite z-score is -2.7 (inactive) in assay [4] and -0.254 in assay [10].
